In PubChem BioAssay:
Values joined by “and” are separate entries in the source; they are usually repeats but may differ in a detail not shown here. Equal entries are not always repeated. Results filed as inconclusive are left out. Active and inactive are the calls of the source.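 How the source made its calls, unless noted: active means GFP signal above the screen-wide mean plus 3 SD, that is over about 124.5% of the solvent control; inconclusive means no reading because the compound's own fluorescence disturbed strain identification; inactive means the rest.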

Experiment: yeast AGP1-GFP level changes, GLN3 branch – cell-based, multiplex flow cytometry, S. cerevisiae, primary screen (AID 1887);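 further: AGP1-GFP fusion strain of S. cerevisiae within a five-strain barcoded multiplex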
Details: 3 h, at 10 µM, stronger effect = higher value

SMILES | GFP response, % of DMSO
NS(=O)(=O)c1cc2c(cc1Cl)NC(C1C[C@H]3C=C[C@@H]1C3)NS2(=O)=O (some centres undefined) | 106% (inactive)
CC(=O)NC1C(OCc2ccccc2)OC(COC(C)=O)C(OC(C)=O)C1OC(C)=O (centres undefined) | 96% (inactive)
O=CNC1CCCc2c1[nH]c1ccc(Cl)cc21 (centres undefined) | 98.3% (inactive)
O=C(O)CP(=O)(O)O | 96.8% (inactive)
Cc1cccc(Nc2ccccc2C(=O)O)c1C | 102% (inactive)
CC1(C)CC(NCc2ccccc2)CCO1 (centres undefined) | 114% (inactive)
Cc1ccccc1C(=O)NCC(=O)O | 105% (inactive)
CCOc1cc2c3c(c1)C(C)=CC(C)(C)N3C(=O)C2=O | 102% (inactive)
O=C(N1CCCC1)C12CC3CC(C1)CC(C(=O)N1CCCC1)(C3)C2 | 101% (inactive)
O=C(NC(Nc1ccccn1)C(Cl)(Cl)Cl)c1ccccc1 (centres undefined) | 102% (inactive)
COc1cc(NC(=S)NC(=O)c2cccs2)ccc1NC(=O)C(C)C | 101% (inactive)
COc1ccc(CCN(C)CCCC(C#N)(c2cc(OC)c(OC)c(OC)c2)C(C)C)cc1OC (centres undefined) | 98.6% (inactive)
O=C1C(Cc2c[nH]c3ccccc23)NC(=S)N1Cc1ccccc1 (centres undefined) | 95.5% (inactive)
CC(C)(C)C(=O)NC(=S)NNC(=O)c1ccncc1 | 109% (inactive)
CCOC(=O)N1CCN(Cc2nc(Cc3cccc(F)c3)no2)CC1 | 101% (inactive)
C[C@@H]1C[C@H](Nc2ccccc2)c2ccccc2N1C(=O)c1cccnc1 | 101% (inactive)
OC(CCN1CCCC1)(c1ccccc1)C1CCCCC1 (centres undefined) | 89.4% (inactive)
Cc1cc(Cl)cc2c1NC(=O)[C@]21[C@@H]2C(=O)N(Cc3ccccc3)C(=O)[C@@H]2[C@@H]2CCCN21 | 99.6% (inactive)
O=C(/C=C/c1ccco1)Nc1ccccc1C(=O)O | 109% (inactive)
CC(C)c1ccc(/C=C/C(=O)O)cc1 | 83.4% (inactive)

SMILES | GFP response, % of DMSO
CCN(CC)CC(=O)Nc1c(C)cccc1C | 107% (inactive) and 105% (inactive)
CC1=C(C)C(=O)C(CCCCC#CCCCC#CCO)=C(C)C1=O | 107% (inactive)
COc1cc(C=NCC2OCCc3ccccc32)cc(OC)c1 (centres undefined) | 100% (inactive)
CN(C)CCCN1c2ccccc2CCc2ccccc21 | 95.3% (inactive)
COc1ccc2nc(S(=O)Cc3ncc(C)c(OC)c3C)[nH]c2c1 (centres undefined) | 97.1% (inactive)
COc1ccc(CNCCC2(C(C)C)CCOC(C)(C)C2)cc1 (centres undefined) | 97.2% (inactive)
COc1cccc(CN2C(=O)N(C(C)C)C(N(O)C(=O)NC(C)C)C2(C)C)c1OC (centres undefined) | 101% (inactive)
Cc1ccc(S(=O)(=O)N[C@@H](Cc2ccccc2)C(=O)CCl)cc1 | 107% (inactive)
COCCN(CCOC)Cc1c(C)[nH]c2c(C)c(C)ccc2c1=O | 102% (inactive)
CCOC(=O)C(NC(=O)CCC(=O)Nc1ccc(S(N)(=O)=O)cc1)C(O)c1ccccc1 (centres undefined) | 101% (inactive)
Cc1ccccc1N1C(N)=NC(N)=NC1(C)C | 104% (inactive)
CC1Cc2ccccc2N1NC(=O)c1ccc(Cl)c(S(N)(=O)=O)c1 (centres undefined) | 114% (inactive)
CC1=C(/C=C/C(C)=C/C=C/C(C)=C/C(=O)O)C(C)(C)CCC1 | 121% (inactive)
N/C(=N\OC(=O)/C=C/c1ccccc1)c1ccc(Br)cc1 | 94.2% (inactive)
CCOc1ccc(C(=O)C(C)=O)c(OCC)c1 | 105% (inactive)
COc1ccc(C=O)c(OC)c1 | 104% (inactive)
CC1=NN(c2ccccc2)C(=O)C1 | 111% (inactive)
COCC1CCCN(Cc2cn[nH]c2-c2cc3ccccc3o2)C1 (centres undefined) | 102% (inactive)
CC1(C)CC(=O)C(C2=NC(C)(C)Cc3ccccc32)=C(O)C1 | 101% (inactive)

Experiment: reduced mouse 2C T cell binding to pMHC/ICAM-1 vesicles – MLPCN validation set, flow cytometry, LFA-1/ICAM-1 modulator project, pilot screen (AID 2523;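 active means response below a set limit, under 55% cells CD8-positive and vesicle-bound, and CD8 cells' 90th-percentile brightness under 279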;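 on vesicle binding response: mean PE anti-B7-1 fluorescence of CD8+ cells relative to row control; 100% = QL9-loaded vesicles with DMSO vehicle in the same plate row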)
Details: 2C mouse CD8+ T cells, at 7 µM, stronger effect = lower value; double positive events: measured here: CD8+/vesicle+ event percentage

SMILES | double positive events [%] | vesicle binding response
NS(=O)(=O)c1cc2c(cc1Cl)NC(C1C[C@H]3C=C[C@@H]1C3)NS2(=O)=O (some centres undefined) | 61.8 | 153% (inactive)
CC(=O)NC1C(OCc2ccccc2)OC(COC(C)=O)C(OC(C)=O)C1OC(C)=O (centres undefined) | 65.2 | 183% (inactive)
O=CNC1CCCc2c1[nH]c1ccc(Cl)cc21 (centres undefined) | 64.4 | 173% (inactive)
O=C(O)CP(=O)(O)O | 66.7 | 206% (inactive)
Cc1cccc(Nc2ccccc2C(=O)O)c1C | 65.8 | 236% (inactive)
CC1(C)CC(NCc2ccccc2)CCO1 (centres undefined) | 60.6 | 226% (inactive)
Cc1ccccc1C(=O)NCC(=O)O | 61.4 | 130% (inactive)
CCOc1cc2c3c(c1)C(C)=CC(C)(C)N3C(=O)C2=O | 43.2 | 11.7% (active)
O=C(N1CCCC1)C12CC3CC(C1)CC(C(=O)N1CCCC1)(C3)C2 | 59.6 | 219% (inactive)
O=C(NC(Nc1ccccn1)C(Cl)(Cl)Cl)c1ccccc1 (centres undefined) | 58.7 | 157% (inactive)
